Results taken from publication PMC12820563, “FoxP3 forms a head-to-head dimer in vivo and stabilizes its multimerization on adjacent microsatellites”.
Over roughly 16,000 sequences, “rpm ratio (pull-down/input)” has its median near 0.5; the highest 2% begin near 5.5. What follows is part of a selection rich in the highest values, with near analogues and random picks from the rest.

target: T1, MBP-FoxP3dN (Mus musculus, UniProt Q99JB6 188-423); assay: PD-seq (MBP pull-down with sequencing); 20 mM Tris-HCl pH 7.5, 100 mM NaCl, 1.5 mM MgCl2, 0.4 uM protein, 0.1 uM dsDNA library, 30 min, room temperature, amylose pull-down; high values mean tight binding; settings: protein: recombinant; tags: His6-MBP; chain copies: 2; dsDNA, one strand shown
T1 sequence: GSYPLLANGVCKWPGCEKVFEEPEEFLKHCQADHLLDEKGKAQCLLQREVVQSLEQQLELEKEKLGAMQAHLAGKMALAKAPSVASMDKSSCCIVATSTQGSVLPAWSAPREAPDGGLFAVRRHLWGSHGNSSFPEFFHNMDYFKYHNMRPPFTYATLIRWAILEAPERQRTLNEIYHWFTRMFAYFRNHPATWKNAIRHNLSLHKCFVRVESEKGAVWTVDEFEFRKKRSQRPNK
Method in brief: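 A fragment of mouse FoxP3 or FoxP1 without its N-terminus, carrying a His6-MBP tag and produced in E. coli, was combined at 0.4 µM with a 0.1 µM degenerate double-stranded DNA library filled in with Klenow. The mixture sat for 30 min at room temperature in Tris pH 7.5 buffer containing NaCl and MgCl2. Protein–DNA complexes were captured on amylose resin, washed three times, and the DNA was freed with proteinase K, barcoded by PCR and sequenced on Illumina. Binding is expressed as reads-per-million enrichment of pull-down over input, with replicates pooled.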

In order of falling binding signal:
1. GATGATTGTTCTCCCAGCTGATGAATTAGGCATCTCGAGTAAACAAATTTTCCTAATCTTTCTGTTCAAGCGCCATCTAC  6.82 RPM ratio (pull-down/input)
2. GATGATTGTTCTCCCAGCTGATGAATTTGTTGCGTCGAGTAAACAAATTTTCCTAATCTTTCTGTTCAAGCGCCATCTAC  6.75 RPM ratio (pull-down/input)
3. GATGATTGTTCTCCCAGCTGATGAATTACGCATTTCGAGTAAACAAATTTTCCTAATCTTTCTGTTCAAGCGCCATCTAC  6.65 RPM ratio (pull-down/input)
4. GATGATTGTTCTCCCAGCTGATGAATTGTTTGCGTCGAGTAAACAAATTTTCCTAATCTTTCTGTTCAAGCGCCATCTAC  6.41 RPM ratio (pull-down/input)
5. GATGATTGTTCTCCCAGCTGATGAATTTACGCATTCGAGTAAACAAATTTTCCTAATCTTTCTGTTCAAGCGCCATCTAC  6.38 RPM ratio (pull-down/input)
6. GATGATTGTTCTCCCAGCTGATGAATTAGGCATTTCGAGTAAACAAATTTTCCTAATCTTTCTGTTCAAGCGCCATCTAC  6.35 RPM ratio (pull-down/input)
7. GATGATTGTTCTCCCAGCTGATGAATTACGCATGTCGAGTAAACAAATTTTCCTAATCTTTCTGTTCAAGCGCCATCTAC  6.15 RPM ratio (pull-down/input)
8. GATGATTGTTCTCCCAGCTGATGAATTTGTCATCTCGAGTAAACAAATTTTCCTAATCTTTCTGTTCAAGCGCCATCTAC  6.03 RPM ratio (pull-down/input)
9. GATGATTGTTCTCCCAGCTGATGAATTACGCAACTCGAGTAAACAAATTTTCCTAATCTTTCTGTTCAAGCGCCATCTAC  6.03 RPM ratio (pull-down/input)
10. GATGATTGTTCTCCCAGCTGATGAATTTGTCATTTCGAGTAAACAAATTTTCCTAATCTTTCTGTTCAAGCGCCATCTAC  5.68 RPM ratio (pull-down/input)
11. GATGATTGTTCTCCCAGCTGATGAATTAGGCCTCTCGAGTAAACAAATTTTCCTAATCTTTCTGTTCAAGCGCCATCTAC  5.5 RPM ratio (pull-down/input)
12. GATGATTGTTCTCCCAGCTGATGAATTACGCCTGTCGAGTAAACAAATTTTCCTAATCTTTCTGTTCAAGCGCCATCTAC  5.4 RPM ratio (pull-down/input)
13. GATGATTGTTCTCCCAGCTGATGAATTTAGGCATTCGAGTAAACAAATTTTCCTAATCTTTCTGTTCAAGCGCCATCTAC  5.38 RPM ratio (pull-down/input)
14. GATGATTGTTCTCCCAGCTGATGAATTAGGGCATTCGAGTAAACAAATTTTCCTAATCTTTCTGTTCAAGCGCCATCTAC  5.05 RPM ratio (pull-down/input)
15. GATGATTGTTCTCCCAGCTGATGAATTACGCCATTCGAGTAAACAAATTTTCCTAATCTTTCTGTTCAAGCGCCATCTAC  5.04 RPM ratio (pull-down/input)
16. GATGATTGTTCTCCCAGCTGATGAATTTTGTCATTCGAGTAAACAAATTTTCCTAATCTTTCTGTTCAAGCGCCATCTAC  4.89 RPM ratio (pull-down/input)
17. GATGATTGTTCTCCCAGCTGATGAATTTTGCGCGTCGAGTAAACAAATTTTCCTAATCTTTCTGTTCAAGCGCCATCTAC  3.39 RPM ratio (pull-down/input)
18. GATGATTGTTCTCCCAGCTGATGAATTTGCGTCGTCGAGTAAACAAATTTTCCTAATCTTTCTGTTCAAGCGCCATCTAC  2.28 RPM ratio (pull-down/input)
19. GATGATTGTTCTCCCAGCTGATGAATTGCTTATGTCGAGTAAACAAATTTTCCTAATCTTTCTGTTCAAGCGCCATCTAC  1.87 RPM ratio (pull-down/input)
20. GATGATTGTTCTCCCAGCTGATGAATTTGGTGCTTCGAGTAAACAAATTTTCCTAATCTTTCTGTTCAAGCGCCATCTAC  1.59 RPM ratio (pull-down/input)
21. GATGATTGTTCTCCCAGCTGATGAATTCGTGGTTTCGAGTAAACAAATTTTCCTAATCTTTCTGTTCAAGCGCCATCTAC  1.35 RPM ratio (pull-down/input)
22. GATGATTGTTCTCCCAGCTGATGAATTAGGCGCCTCGAGTAAACAAATTTTCCTAATCTTTCTGTTCAAGCGCCATCTAC  1.35 RPM ratio (pull-down/input)
23. GATGATTGTTCTCCCAGCTGATGAATTAGGCAGCTCGAGTAAACAAATTTTCCTAATCTTTCTGTTCAAGCGCCATCTAC  1.13 RPM ratio (pull-down/input)
24. GATGATTGTTCTCCCAGCTGATGAATTTCATTGGTCGAGTAAACAAATTTTCCTAATCTTTCTGTTCAAGCGCCATCTAC  1.11 RPM ratio (pull-down/input)
25. GATGATTGTTCTCCCAGCTGATGAATTACGCTGTTCGAGTAAACAAATTTTCCTAATCTTTCTGTTCAAGCGCCATCTAC  1.09 RPM ratio (pull-down/input)
26. GATGATTGTTCTCCCAGCTGATGAATTCATATTGTCGAGTAAACAAATTTTCCTAATCTTTCTGTTCAAGCGCCATCTAC  1.06 RPM ratio (pull-down/input)
27. GATGATTGTTCTCCCAGCTGATGAATTGCTGCACTCGAGTAAACAAATTTTCCTAATCTTTCTGTTCAAGCGCCATCTAC  1.03 RPM ratio (pull-down/input)
28. GATGATTGTTCTCCCAGCTGATGAATTTTACGCATCGAGTAAACAAATTTTCCTAATCTTTCTGTTCAAGCGCCATCTAC  1.01 RPM ratio (pull-down/input)
29. GATGATTGTTCTCCCAGCTGATGAATTGTCATTTTCGAGTAAACAAATTTTCCTAATCTTTCTGTTCAAGCGCCATCTAC  0.999 RPM ratio (pull-down/input)
30. GATGATTGTTCTCCCAGCTGATGAATTACAACTCTCGAGTAAACAAATTTTCCTAATCTTTCTGTTCAAGCGCCATCTAC  0.948 RPM ratio (pull-down/input)
31. GATGATTGTTCTCCCAGCTGATGAATTGTCATCCTCGAGTAAACAAATTTTCCTAATCTTTCTGTTCAAGCGCCATCTAC  0.941 RPM ratio (pull-down/input)
32. GATGATTGTTCTCCCAGCTGATGAATTAGGTAGTTCGAGTAAACAAATTTTCCTAATCTTTCTGTTCAAGCGCCATCTAC  0.919 RPM ratio (pull-down/input)
33. GATGATTGTTCTCCCAGCTGATGAATTGCTACCATCGAGTAAACAAATTTTCCTAATCTTTCTGTTCAAGCGCCATCTAC  0.894 RPM ratio (pull-down/input)
34. GATGATTGTTCTCCCAGCTGATGAATTCTACGCATCGAGTAAACAAATTTTCCTAATCTTTCTGTTCAAGCGCCATCTAC  0.854 RPM ratio (pull-down/input)
35. GATGATTGTTCTCCCAGCTGATGAATTTATACCTTCGAGTAAACAAATTTTCCTAATCTTTCTGTTCAAGCGCCATCTAC  0.85 RPM ratio (pull-down/input)
36. GATGATTGTTCTCCCAGCTGATGAATTCGGCACTTCGAGTAAACAAATTTTCCTAATCTTTCTGTTCAAGCGCCATCTAC  0.811 RPM ratio (pull-down/input)
37. GATGATTGTTCTCCCAGCTGATGAATTACGCAAATCGAGTAAACAAATTTTCCTAATCTTTCTGTTCAAGCGCCATCTAC  0.792 RPM ratio (pull-down/input)
38. GATGATTGTTCTCCCAGCTGATGAATTGTACGTATCGAGTAAACAAATTTTCCTAATCTTTCTGTTCAAGCGCCATCTAC  0.769 RPM ratio (pull-down/input)
39. GATGATTGTTCTCCCAGCTGATGAATTCGGTCATTCGAGTAAACAAATTTTCCTAATCTTTCTGTTCAAGCGCCATCTAC  0.728 RPM ratio (pull-down/input)
40. GATGATTGTTCTCCCAGCTGATGAATTTCGCGAGTCGAGTAAACAAATTTTCCTAATCTTTCTGTTCAAGCGCCATCTAC  0.675 RPM ratio (pull-down/input)
41. GATGATTGTTCTCCCAGCTGATGAATTAGCTGCTTCGAGTAAACAAATTTTCCTAATCTTTCTGTTCAAGCGCCATCTAC  0.674 RPM ratio (pull-down/input)
42. GATGATTGTTCTCCCAGCTGATGAATTTTTGTCATCGAGTAAACAAATTTTCCTAATCTTTCTGTTCAAGCGCCATCTAC  0.666 RPM ratio (pull-down/input)
43. GATGATTGTTCTCCCAGCTGATGAATTCTTGTCATCGAGTAAACAAATTTTCCTAATCTTTCTGTTCAAGCGCCATCTAC  0.625 RPM ratio (pull-down/input)
44. GATGATTGTTCTCCCAGCTGATGAATTAGGCAAATCGAGTAAACAAATTTTCCTAATCTTTCTGTTCAAGCGCCATCTAC  0.601 RPM ratio (pull-down/input)
45. GATGATTGTTCTCCCAGCTGATGAATTTTTTGCGTCGAGTAAACAAATTTTCCTAATCTTTCTGTTCAAGCGCCATCTAC  0.525 RPM ratio (pull-down/input)
46. GATGATTGTTCTCCCAGCTGATGAATTAACAATGTCGAGTAAACAAATTTTCCTAATCTTTCTGTTCAAGCGCCATCTAC  0.512 RPM ratio (pull-down/input)
47. GATGATTGTTCTCCCAGCTGATGAATTCTTTGCGTCGAGTAAACAAATTTTCCTAATCTTTCTGTTCAAGCGCCATCTAC  0.489 RPM ratio (pull-down/input)
48. GATGATTGTTCTCCCAGCTGATGAATTCTAAGTGTCGAGTAAACAAATTTTCCTAATCTTTCTGTTCAAGCGCCATCTAC  0.48 RPM ratio (pull-down/input)
49. GATGATTGTTCTCCCAGCTGATGAATTTATGGAGTCGAGTAAACAAATTTTCCTAATCTTTCTGTTCAAGCGCCATCTAC  0.454 RPM ratio (pull-down/input)
50. GATGATTGTTCTCCCAGCTGATGAATTTTAGGCCTCGAGTAAACAAATTTTCCTAATCTTTCTGTTCAAGCGCCATCTAC  0.444 RPM ratio (pull-down/input)
51. GATGATTGTTCTCCCAGCTGATGAATTAGAGATGTCGAGTAAACAAATTTTCCTAATCTTTCTGTTCAAGCGCCATCTAC  0.424 RPM ratio (pull-down/input)
52. GATGATTGTTCTCCCAGCTGATGAATTAGACAAATCGAGTAAACAAATTTTCCTAATCTTTCTGTTCAAGCGCCATCTAC  0.417 RPM ratio (pull-down/input)
53. GATGATTGTTCTCCCAGCTGATGAATTACTTTCTTCGAGTAAACAAATTTTCCTAATCTTTCTGTTCAAGCGCCATCTAC  0.388 RPM ratio (pull-down/input)
54. GATGATTGTTCTCCCAGCTGATGAATTTCAACGCTCGAGTAAACAAATTTTCCTAATCTTTCTGTTCAAGCGCCATCTAC  0.363 RPM ratio (pull-down/input)
55. GATGATTGTTCTCCCAGCTGATGAATTAGAGCCCTCGAGTAAACAAATTTTCCTAATCTTTCTGTTCAAGCGCCATCTAC  0.358 RPM ratio (pull-down/input)
56. GATGATTGTTCTCCCAGCTGATGAATTGCTCAGATCGAGTAAACAAATTTTCCTAATCTTTCTGTTCAAGCGCCATCTAC  0.345 RPM ratio (pull-down/input)
57. GATGATTGTTCTCCCAGCTGATGAATTACTTCACTCGAGTAAACAAATTTTCCTAATCTTTCTGTTCAAGCGCCATCTAC  0.319 RPM ratio (pull-down/input)
58. GATGATTGTTCTCCCAGCTGATGAATTGCCCGAATCGAGTAAACAAATTTTCCTAATCTTTCTGTTCAAGCGCCATCTAC  0.311 RPM ratio (pull-down/input)
59. GATGATTGTTCTCCCAGCTGATGAATTACCCATGTCGAGTAAACAAATTTTCCTAATCTTTCTGTTCAAGCGCCATCTAC  0.294 RPM ratio (pull-down/input)
60. GATGATTGTTCTCCCAGCTGATGAATTCTTAATCTCGAGTAAACAAATTTTCCTAATCTTTCTGTTCAAGCGCCATCTAC  0.28 RPM ratio (pull-down/input)
61. GATGATTGTTCTCCCAGCTGATGAATTGTCCGAATCGAGTAAACAAATTTTCCTAATCTTTCTGTTCAAGCGCCATCTAC  0.272 RPM ratio (pull-down/input)
62. GATGATTGTTCTCCCAGCTGATGAATTGAACGGGTCGAGTAAACAAATTTTCCTAATCTTTCTGTTCAAGCGCCATCTAC  0.23 RPM ratio (pull-down/input)
63. GATGATTGTTCTCCCAGCTGATGAATTTAACGAGTCGAGTAAACAAATTTTCCTAATCTTTCTGTTCAAGCGCCATCTAC  0.208 RPM ratio (pull-down/input)
